DUSP3 inh: blocks human VHR1 dual specificity phosphatase; inhibition, % at 13.3 µM; AID 1654; hit rate 0.52% among 290,000; recombinant VHR phosphatase, pNPP absorbance; in the data active = inhibition above about 50%
Target sequence (P51452 whole entry, looked up): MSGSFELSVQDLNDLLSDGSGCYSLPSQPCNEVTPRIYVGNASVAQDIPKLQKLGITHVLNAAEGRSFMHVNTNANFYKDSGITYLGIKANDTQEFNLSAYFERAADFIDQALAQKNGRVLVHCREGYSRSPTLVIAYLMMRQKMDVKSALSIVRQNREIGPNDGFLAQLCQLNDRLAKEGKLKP
PrPC surface inh: cell surface PrPC inhibition, primary TR-FRET screen; hit rate 0.43% among 370,000; TR-FRET read-out; AID 720596; inhibition, % at 13.8 µM; in the data active = inhibition above about 24%; note: 0% = median of the test wells and 100% = reference compound wells
ugtP null kill: growth inhibition of S. aureus ugtP deletion strain; S. aureus RN4220 ugtP deletion, OD600 growth, 16 h; growth inhibition, % (concentration not given with the values); hit rate 0.54% among 330,000; in the data active = growth inhibition above about 68%;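 note: plate controls were untreated wells for no effect and antibiotic for full effect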
RN4220 kill: kills Staphylococcus aureus RN4220. S. aureus RN4220 growth, OD600, 16 h. AID 1259311. inhibition, % (concentration not given with the values). hit rate 0.33% among 330,000; in the data active = inhibition above about 85%;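 note: plate controls were untreated cells for no effect and reference antibiotic for full effect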
PfHsp40 rescue: rescue of PfHsp40-mediated yeast toxicity; growth rescue, % at 12.5 µM; S. cerevisiae expressing PfHsp40, growth rescue, ATP luminescence; hit rate 0.68% among 340,000; AID 504582; in the data active = growth rescue above about 28%, passing the limit was not always enough;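 note: yeast W303a lacking pdr1 and pdr3 grown in galactose medium; growth measured after three days at 30 °C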
Active calls of the source: *; ? = inconclusive; . = no result shown; + = active, no number. An excerpt weighted towards active compounds, which were near 1.8% of everything screened.

SMILES	DUSP3 inh	PrPC surface inh	ugtP null kill	RN4220 kill	PfHsp40 rescue
Oc1ccc(CC2CNCCN2CC2(c3ccccc3)CC2)cc1 (stereo not given)	.	.	-0.1	4.4	.
O=C1NC(=S)/C(=C\c2ccc(-c3ccccc3Cl)o2)S1	-9.9	-2.0	95.2*	97.1*	-0.4
COc1ccc(N2C(=O)CC(SCC(=O)O)C2=O)cc1 (stereo not given)	0.9	5.8	1.9	3.9	0.2
COc1ccccc1NC(=O)C(C#N)=Cc1c(C)nn(-c2ccc(F)cc2)c1Cl	.	.	-6.1	15.4	.
Cc1c(N2C(=O)c3ccccc3C2(O)c2ccccc2)c(=O)n(-c2ccccc2)n1C (stereo not given)	28.8	2.6	4.8	6.0	-1.5
CC(/C=C/c1ccc(N(C)C)cc1)=N/N=C1/NC(=O)CC(C(=O)Nc2ccccc2)S1 (stereo not given)	.	.	-8.5	-13.8	.
Cc1nn(C)c(C)c1NC(=O)Nc1ccc(Cl)c(Cl)c1	17.9	5.0	89.1	+	-2.2
COc1ccc(N2CCN(C(=O)c3ccc(CS(=O)Cc4ccc(C)cc4)o3)CC2)cc1 (stereo not given)	-31.1	-1.1	95.5*	-6.6	0.0
CCOC(=O)[C@@H]1[C@H]2COc3ccccc3[C@H]2N2C(=O)N(c3ccc(C(F)(F)F)cc3)C(=O)[C@]12C	20.5	2.2	.	.	92.2*
CCCCc1c(C)c(C#N)c2nc3ccccc3n2c1NCCN(C)C	21.0	-0.7	-5.0	2.6	-0.7
CCc1ccc(CN(C)C(=O)c2cc(COc3cccc(C(F)(F)F)c3)on2)nc1	11.0	3.9	-8.7	1.1	112.4*
Cc1cc(C)c(NC(=O)c2cn3c4c(c(N5CCN(C)CC5)c(F)cc4c2=O)OCC3C)c(C)c1 (stereo not given)	1.5	-17.0	61.1	14.8	3.2
O=c1[nH]c(=O)n(C2CC(O)C(CO)O2)cc1F (stereo not given)	.	.	99.2*	98.8*	.
OCC12CO[C@@H]3c4ccccc4[C@H](OC1)N32 (stereo not given in full)	16.6	4.9	1.4	1.0	44.9*
CCOC(=O)c1ccc(NC(=O)/C=C/c2cccs2)cc1	5.2	4.5	-20.2	1.4	164.1*
Cc1nn(CC(=O)NC2C(=O)N3C(C(=O)O)=C(CSc4nnnn4C)CSC23)cc1Br (stereo not given)	7.2	-7.3	99.3*	100.0*	-0.3
CCN1CCN(C(=S)c2ccc(Cl)cc2)CC1	50.3*	-5.9	5.9	0.5	-1.2
CCOC(=O)CSc1nnc2n(Cc3ccccc3)c(=O)c3c4c(sc3n12)CCC4	51.7*	-5.1	-11.0	-5.1	-1.8
CCCCN1CCC2C=CCC(C(=O)N3CCN(c4ccccc4)CC3)C2C1=O (stereo not given)	.	.	-1.1	3.9	.
CN1CCN(C(=O)C(=Cc2ccc3c(c2)OCO3)NC(=O)c2cccs2)CC1	.	.	-1.3	-2.0	.
O=C(NCc1ccccc1)c1ccc2nccnc2c1	20.1	-19.9	0.4	2.2	31.4*
Cc1ccc2c(c1)C1C(CO2)C(c2ccccc2)[C@]2(C)C(=O)Nc3ccc(Cl)cc3C(=O)N12 (stereo not given in full)	.	.	-0.2	-6.2	.
COc1ccc(CN2CCOCC2)cc1	51.6*	-3.8	-4.8	-16.2	-1.6
CC(=O)C1CCC2C3CCC4=CC(=O)CC[C@]4(C)C3CC[C@]12C (stereo not given in full)	.	.	-3.7	5.2	.
CCC(C)C1NC(=O)c2cc([N+](=O)[O-])cc(F)c2NCCCCC(C(N)=O)NC(=O)C(CC(N)=O)NC1=O (stereo not given)	.	.	-11.2	1.7	.
SMILES	DUSP3 inh	PrPC surface inh	ugtP null kill	RN4220 kill	PfHsp40 rescue
O=C(Nc1nc(-c2ccccn2)cs1)c1ccc(Cl)s1	-20.3	15.1	58.3	51.4	-1.2
Cc1ccc(C2CC2C(=O)NNC(=S)Nc2cccc(C)c2)cc1 (stereo not given)	26.7	5.5	8.4	2.3	?
COc1ccc(C=CC(=O)Oc2cccc(C=NNC(=O)COc3c(C)cccc3C)c2)cc1	.	.	-1.3	-2.3	.
Cc1cnc(C(=O)OCc2ccc(Br)cc2F)cn1	57.6*	-7.4	15.4	6.0	-0.6
COC1=CC(=O)C(O)=C(CCCCCCCC=CCCCCCCCC2=C(O)C(=O)C=C(OC)C2=O)C1=O	.	.	8.8	9.6	.
O=C(CN1c2ccccc2Sc2ccccc21)NNC(=O)Nc1ccc(Cl)cc1	6.2	-4.7	67.6	59.7	1.5
FC(F)(F)c1ccccc1C=NN1CCN(Cc2ccccc2)CC1	.	.	92.5*	-2.8	.
O=C1NC(=O)/C(=C/c2cccc3ccccc23)S1	37.9	5.4	15.5	31.9	10.6
COc1ccc(C2=NC(CO)(CO)CO2)cc1	20.8	11.6	0.0	-1.2	-1.0
CN1CCN(S(=O)(=O)c2ccc(NC(=S)NC(=O)c3ccc(Cl)cc3)cc2)CC1	8.1	-2.6	90.5*	4.3	-1.5
Oc1ccccc1-[n+]1c(-c2ccccc2)cc(-c2ccccc2)cc1-c1ccccc1	.	-1.3	.	.	0.2
c1ccc(CSc2ccc(-c3ccccn3)nn2)cc1	-7.4	23.2	1.2	9.4	112.0*

High-throughput results deposited in PubChem by several laboratories.
